In all, about 330,000 compounds went through this assay and about 2,600 (0.79%) were called active. Many of the other results were omitted from the sample, so actives are more common in it than they were. Values without a mark were called inactive.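 How the source made its calls: active means mean ATP rescue above about 67%, or every replicate alone reaching that limit (limit read from the data, passing the limit was not always enough); inconclusive means no clear call, values can overlap the other calls; inactive means mean under the limit and some replicate under it.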
Assay: suppressors of statin myotoxicity in C2C12 myotubes, primary screen, cell-based, single point, plate reader (AID 602340);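 further: myotubes were challenged with 10 µM simvastatin during compound exposure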
Settings: C2C12 myotubes + simvastatin, ATP luminescence, 48 h; at 7.49 µM; stronger effect = higher value; scaled: DMSO 0, geranylgeraniol control 100
Work on `CO[C@@H]1CN(C)C(=O)c2cc(NC(C)=O)ccc2OC[C@H](C)N(Cc2ccccc2F)C[C@@H]1C` yielded a rescue of ATP level of -2.5%.
For `CS(=O)(=O)N1CCN(c2cccc(Cl)n2)CC1`, the rescue of ATP level was 109% (active).
Work on `COc1ccc(O)c(/C=N/N=C/c2cccc([N+](=O)[O-])c2)c1` yielded a rescue of ATP level of 9.95%.
For `C[C@H](CO)N1C[C@H](C)[C@H](CN(C)Cc2ccncc2)Oc2ccc(NS(=O)(=O)c3cn(C)cn3)cc2C1=O`, the rescue of ATP level was -11.2%.
For `CCCNC(=O)N[C@@H]1C=C[C@H](CC(=O)NC2CCC2)O[C@H]1CO`, the rescue of ATP level was 1.32%.
`CN1C(=O)c2cc(NC(=O)c3ccc(Cl)cc3)ccc2OC[C@H]2O[C@H](CC(=O)O)CC[C@H]21` gave a rescue of ATP level of -6.44%.
With `CO[C@@H]1CN(C)C(=O)c2ccc(NC(=O)c3cccc(Oc4ccccc4)c3)cc2OC[C@H](C)NC[C@@H]1C` the rescue of ATP level was -3.89%.
In the case of `Cc1cccc(N(CC(O)CN(C)C)S(=O)(=O)c2ccccc2)c1` (configuration not stated), the rescue of ATP level is reported as -10.1%.
`CCC(CC)c1nnc(NC(=O)C2CCN(C(=O)c3ccco3)CC2)s1` gave a rescue of ATP level of -3.16%.
`C[C@@H]1CN([C@@H](C)CO)C(=O)Cc2cc(NS(=O)(=O)c3ccc(Cl)cc3)ccc2O[C@H]1CN(C)C(=O)Nc1cccc2ccccc12` showed a rescue of ATP level of 25%.
For `O=C(CCl)NNc1nc(-c2ccccc2)c2cc(Cl)ccc2n1`, the rescue of ATP level was 16.4%.
For `CCCNC(=O)Nc1ccc2c(c1)C(=O)N(C)C[C@@H](OC)[C@@H](C)CN(C)[C@@H](C)CO2`, the rescue of ATP level was 0.886%.
Work on `CO[C@@H]1CC[C@@H]2CCOc3ccc(C#N)cc3C(=O)N(C)[C@H](C)C(=O)N(C)C[C@@H]1O2` yielded a rescue of ATP level of 4.94%.
For `O=C(C[C@@H]1CC[C@@H]2[C@H](COC[C@H](O)CN2CC2CCOCC2)O1)NCC1CCCCC1`, the rescue of ATP level was 1.6%.
Compound `CN1[C@@H]2c3ccc(C4=CCCCC4)c(=O)n3C[C@H]1[C@H](CO)[C@H]2C(=O)NCc1ccc(F)cc1` has a rescue of ATP level of 12.7%.
With `Cc1ccc(O)c(CNc2nc3ccccc3[nH]2)c1` the rescue of ATP level was 2.19%.
In the case of `COc1ccc(NC(=O)c2cc(-c3cc(OC)c(OC)c(OC)c3)nc3ccccc23)c(OC)c1`, the rescue of ATP level is reported as -9.57%.
With `Cc1ccc(C2=NN(C(=O)CSc3nc(N)cc(N)n3)C(c3ccco3)C2)cc1` (configuration not stated) the rescue of ATP level was 159% (active).
With `CO[C@@H]1CN(C)C(=O)c2cc(NS(=O)(=O)c3ccc(C)cc3)ccc2OC[C@H](C)N(Cc2nccs2)C[C@@H]1C` the rescue of ATP level was 1.93%.
With `COc1ccc(C(O)c2nc(-c3ccc4c(c3)OCO4)cs2)cc1` (configuration not stated) the rescue of ATP level was 87.4% (active).
Compound `CO[C@@H]1CN(C)C(=O)c2ccc(NC(=O)NC(C)C)cc2OC[C@H](C)N(Cc2ccc(-c3ccccn3)cc2)C[C@H]1C` has a rescue of ATP level of 16.4%.
`Cc1noc(C)c1NC(=O)N[C@H]1CC[C@H](CC(=O)N2CCCCC2)O[C@@H]1CO` showed a rescue of ATP level of 0.234%.
`CCOc1ccc(NC(=O)c2ccc(NC(=O)COC(=O)c3ccc(NC(=O)CC#N)cc3)cc2)cc1` gave a rescue of ATP level of -8.99%.
For `COc1ccc(S(=O)(=O)Nc2cccc3c2O[C@@H](CN(C)C(=O)Nc2ccccc2)[C@@H](C)CN([C@H](C)CO)C3=O)cc1`, the rescue of ATP level was -38.3%.
For `Cc1cc(NC(=O)c2cc(-c3cccs3)on2)nn1Cc1ccc(Cl)cc1`, the rescue of ATP level was 143% (active).
`O=C(CCC1CCCN(C(=O)c2ccc(F)c(F)c2)C1)N1CCN(c2ccccn2)CC1` (configuration not stated) gave a rescue of ATP level of -0.349%.
In the case of `Cc1ccc(-c2csc(-c3c[nH]c4ccccc34)n2)cc1`, the rescue of ATP level is reported as 102% (active).
For `Cc1c(Cl)c([N+](=O)[O-])nn1Cc1ccc(C(=O)N/N=C\c2cc(Cl)ccc2O)o1`, the rescue of ATP level was 74.2% (active).
In the case of `CO[C@@H]1CN(C)C(=O)c2cc(NC(=O)c3cccc(F)c3)ccc2OC[C@H](C)N(C)C[C@@H]1C`, the rescue of ATP level is reported as 6.21%.
`COc1ccc2nc(N3C(=O)C(O)=C(C(=O)c4ccco4)C3c3ccco3)sc2c1` (configuration not stated) showed a rescue of ATP level of 9.9%.
`CO[C@H]1CN(C)C(=O)c2ccc(NC(=O)C3CC3)cc2OC[C@@H](C)N(C)C[C@H]1C` gave a rescue of ATP level of 2.87%.
In the case of `CCCNC(=O)C[C@H]1CC[C@@H]2[C@H](COC[C@H](O)CN2CC2CCCCC2)O1`, the rescue of ATP level is reported as -0.493%.
Compound `CCOC(=O)c1c(-c2ccc(C)cc2C)csc1NC(=O)CSc1nnnn1C` has a rescue of ATP level of 8.4%.
Compound `O=C(Nc1ccccc1F)N[C@@H]1CC[C@H](CC(=O)N2CCCCC2)O[C@H]1CO` has a rescue of ATP level of 4.38%.
With `OCCCNC(c1ccccc1)c1ccc(O)cc1` (configuration not stated) the rescue of ATP level was 116% (active).
In the case of `CC(=O)C1=C(O)C(=O)N(c2ccc(Br)cc2)C1c1ccc([N+](=O)[O-])cc1` (configuration not stated), the rescue of ATP level is reported as 4.28%.
For `C[C@@H]1CCCCO[C@H](CN(C)C(=O)Nc2cccc3ccccc23)[C@H](C)CN([C@H](C)CO)C(=O)c2cc(NS(=O)(=O)c3cccs3)ccc2O1`, the rescue of ATP level was 28.4%.
`CCOCCCN1C(=O)C2C(C(=O)Nc3ccc(OCC)cc3)C3C=CC2(O3)C1C(=O)NC1CCCCC1` (configuration not stated) gave a rescue of ATP level of 9.74%.
In the case of `COc1ccc(/C(O)=C2/C(=O)C(=O)N(CCCN(C)C)C2c2ccccc2)cc1OC` (configuration not stated), the rescue of ATP level is reported as 14.8%.
Work on `COc1ccccc1-c1cnc2c(c1)C(=O)N([C@H](C)CO)C[C@@H](C)[C@@H](CN(C)Cc1ccncc1)O2` yielded a rescue of ATP level of 41.2%.
`O=C(C[C@@H]1CC[C@@H]2[C@H](COC[C@H](O)CN2C(=O)Nc2cccc(Cl)c2)O1)NCCCN1CCOCC1` showed a rescue of ATP level of -20.2%.
`COc1cc(OC)c(C(=O)N2CCCC2)cc1OC` showed a rescue of ATP level of -3.44%.
With `CC(C)NC(=O)Nc1ccc2c(c1)CC(=O)N([C@H](C)CO)C[C@H](C)[C@@H](CN(C)C(=O)Nc1ccc(F)cc1)O2` the rescue of ATP level was -12.6%.
`CC1(C)Cc2cccc(OCC(=O)NCc3ccccc3)c2O1` gave a rescue of ATP level of 1.33%.
With `CCOC(=O)c1c(NC(=O)CSc2nnc(C)c(=O)[nH]2)sc2c1CCC2` the rescue of ATP level was 131% (active).
Compound `COc1ccc(S(=O)(=O)N(C)C[C@H]2Oc3c(NC(=O)C4CCOCC4)cccc3C(=O)N([C@@H](C)CO)C[C@@H]2C)cc1` has a rescue of ATP level of -29.4%.
`OCc1ccc(OCCCOc2cccc3cccnc23)cc1` showed a rescue of ATP level of 7.29%.

Reference: PubChem BioAssay AID602340 (Broad Institute, 2012)
